# High-throughput results from PubChem.
# In the library only some 11% were active in any assay of this set; here they are far more common.
# PI5P4Ka inh = inhibitors of human PI5P4K alpha; P48426; PI5P4Kalpha enzyme, ADP-Glo luminescence, 60 min; hits give low values; max response, %; 330,000 tested, 1.2% active; active means max response of -50% or lower; inconclusive means between -30% and -50%; inactive means -30% or higher; further: value at the top dose of about 77 µM; on the % scale 0 is the no-effect control and ±100 the full control effect
#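 PI5P4Kalpha ADP-Glo assay; 5 microM ATP final; 60 min RT reaction; HEPES pH 7.4/EGTA/CHAPS, 5% DMSO; controls lacking substrate or enzyme; luminescent end-point.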
# HP1b binding inh = inhibitors of HP1-beta chromodomain binding to methylated histone tails. P83916. AlphaScreen HP1-beta / biotin-H3K9me3 peptide binding. Potency, µM (doses to about 114 µM), for the others: at the top dose activity change, negative = inhibition, actives largely listed as inhibitors. 390,000 tested, 0.56% active; further: potency means the concentration at half of the fitted maximal effect; nearly all actives have a fitted effect of over 70% in size
#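 AlphaScreen: HP1-beta (50 nM) preformed 30 min with biotin-H3(1-18)K9me3 peptide (50 nM) in PBS pH 7.4, 0.01% Tween-20. Compound added for 30 min at RT, then streptavidin donor/nickel chelate acceptor beads (10 ug/mL) for 30 min.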
# BAZ2B inh = inhibitors of human BAZ2B bromodomain. AID 504333. AlphaScreen BAZ2B-H3K14Ac peptide displacement. Potency, µM (doses to about 114 µM), for the others: at the highest dose activity change, negative = inhibition, most hits filed as inhibitors. Q9UIF8. 360,000 tested, 4.4% active; further: potency means the concentration at half of the fitted maximal effect; on the % scale 0 is the no-effect control and ±100 the full control effect; nearly all actives have a fitted effect of over 60% in size
#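 AlphaScreen luminescence quantifies BAZ2B engagement of H3K14Ac peptide; the protein and biotinylated peptide are both at 50 nM final, buffer PBS pH 7.4 with 0.01% Tween-20, all steps at room temperature.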
# JMJD2A Tudor inh = inhibitors of human JMJD2A Tudor domain; Potency, µM (doses to about 114 µM), for inactives: at the top dose activity change, negative = inhibition, usual class: inhibitors; O75164; 390,000 tested, 4.4% active; AID 504339; AlphaScreen JMJD2A-Tudor / H3K4me3 peptide binding; further: potency means the concentration at half of the fitted maximal effect; on the % scale 0 is the no-effect control and ±100 the full control effect; nearly all actives have a fitted effect of over 50% in size
# L3MBTL1 block = blocks human L3MBTL1. Q9Y468. AlphaScreen L3MBTL1–H3K9me1 peptide binding. Potency, µM (doses to about 57.1 µM), inactives show at the highest dose activity, negative = inhibition, hits mostly inhibitors. 230,000 tested, 0.66% active. AID 485360; further: potency means the concentration at half of the fitted maximal effect; on the % scale 0 is the no-effect control and ±100 the full control effect; nearly all actives have a fitted effect of over 60% in size
#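 AlphaScreen assay: L3MBTL1 (50 nM final) was preincubated 30 min at room temperature with biotinylated H3(1-15)K9me1 peptide (75 nM final), then 30 min with library compounds; streptavidin donor and nickel chelate acceptor beads (10 ug/mL final) added, 30 min dark.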
# G9a block = G9a (human) methyltransferase inhibition; Q96KQ7; G9a H3K9 monomethylation, AlphaScreen, 2 h; Potency, µM (top dose mostly 102 µM), for inactives: at the top dose activity, negative = inhibition, hits mostly inhibitors; 350,000 tested, 8.8% active; AID 504332; further: potency means the concentration at half of the fitted maximal effect; on the % scale 0 is the no-effect control and ±100 the full control effect; nearly all actives have a fitted effect of over 75% in size
#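 AlphaScreen read-out: biotin-H3K9 peptide (500 nM) methylation by 20 nM enzyme with 20 uM SAM, 2 h at room temperature after 15 min compound preincubation; anti-monomethyl H3K9 antibody plus donor/acceptor beads, 10 min dark.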
# * = called active by the depositor; ? = inconclusive; / = no result shown; [ ] = remark or other dose. Unless noted, the call rests on the fitted dose curve; in most records, active means well fitted inhibition curve with a large enough effect; inconclusive means small, poorly fitted or top-dose-only effect; inactive means no such curve, though single readings can be large or run the other way.
SMILES,PI5P4Ka inh,HP1b binding inh,BAZ2B inh,JMJD2A Tudor inh,L3MBTL1 block,G9a block
COc1ccc(OC)c(CN2CCN(C(=O)c3ccco3)CC2)c1,6.5,?,?,0.794µM*,-0.5%,17.8µM*
CN1CCN(c2ccc(NC(=O)COc3cccc4ccccc34)cc2)CC1,0.5,-10.4%,?,?,/,?
O=C(NCc1ccc(F)cc1)c1cc(Sc2ccc(F)cc2F)nc2ccccc12,/,25.9%,-0.4%,-18.3%,/,0.0%[59 µM]
CN(C)CCN(C(=O)c1ccc2ccccc2c1)c1nc2ccc(F)cc2s1,4.8,-0.2%,-38.3%[57.1 µM],?,/,44.7µM*
COc1cccc(N2CC(NC(=O)COc3ccccc3F)CC2=O)c1 (centres undefined),/,14.1%,-0.7%,-3.6%,/,3.2%[59 µM]
Cc1cc(C)nc(NNC2=CC(=[N+]3CCCC3)CCC2)n1,0.5,?,-7.8%,3.16µM*,/,?
CC1CCC(C(C)C)C(OC(=O)C[n+]2cccc(C(N)=O)c2)C1 (centres undefined),-75.3*,-2.9%,-3.2%,?,5.9%,7.2%[59 µM]
Cc1cc2nc(/N=C(\N)NC(=O)N3c4ccccc4Sc4ccccc43)nc(C)c2cc1C,0.1,6.2%,-35.3%,-35.2%,-9.0%,50.1µM*
O=C(O)c1ccc(N/N=C/c2ccc3c(c2)OCO3)cc1,?,21.8%,-22.0%,-16.1%,34.8%,/
CCN(CC)CCCNC(=O)c1oc2c(c1C)-c1nn(Cc3ccc(Cl)cc3)cc1CC2,/,7.0%,?,-31.2%,/,?
C=CCOc1ccccc1CNc1cccc(F)c1,11.9,104.4%,74.8%,18.6%,33.9%,95.1%[59 µM]
C=CCc1cc(Cl)ccc1OCCNCCN1CCOCC1,5.1,?,31.6µM*,7.94µM*,-13.2%,10µM*
COc1ccc(CNc2ncncc2-c2ccc(N(C)C)cc2)c(OC)c1,/,/,/,/,/,-0.7%[0.501 µM]
CN(C)S(=O)(=O)c1ccc(NC(=O)CSc2nnnn2C)cc1,1.1,14.0%,-16.8%,-14.0%,/,31.6µM*
CC(C)(NC(=O)c1cc(Cl)c2ccccc2c1O)C(=O)O,-3.6,30.3%,-21.2%,-14.8%,-10.1%,31.6µM*
COc1ccc(-n2ncc3c(NCc4ccccn4)ncnc32)cc1,-9.1,11.0%,?,14.1µM*,-9.7%,-27.4%[59 µM]
CCN(CC)S(=O)(=O)c1ccc2nc(NC(=O)c3cccnc3)sc2c1,/,8.0%[57 µM],2.8%,-9.1%,/,11.2%[59 µM]
COCCNC(=S)N(CCc1c(C)[nH]c2ccc(C)cc12)Cc1ccco1,-5.7,-15.5%,35.5µM*,?,-28.8%,44.7µM*
COc1ccc(N2C(=O)C(Cl)=C(Nc3c(C)n(C)n(-c4ccccc4)c3=O)C2=O)cc1,/,16.5%,?,?,-2.6%,8.91µM*
N#CCCn1c(=O)c(-c2ccccc2)nc2cnc(N3CCNCC3)nc21,/,/,/,/,/,-10.5%[12.7 µM]
Cc1cccc(NC(=O)c2ccc3nc(CCc4ccccc4)oc3c2)c1C,/,8.2%[57 µM],-21.5%,-11.8%,/,-1.9%[59 µM]
O=C(Nc1ccccc1)N(CCCN1CCOCC1)Cc1cccs1,0.0,22.9%,12.2%,-18.6%,6.7%,11.5%
O=C(O)c1ccc(NC(CSCc2ccccc2F)C(=O)O)c([N+](=O)[O-])c1 (centres undefined),-11.8,1.1%,-13.6%,31.6µM*,1.4%,?
Cc1ccc(-c2nn(-c3cc(Cl)ccc3[N+](=O)[O-])c(=O)c3ccccc23)cc1C,6.0,?,44.7µM*,?,-14.0%,-4.6%[0.501 µM]
CCC1(C)Cc2nc3sc(C(=O)O)c(N)c3cc2CO1 (centres undefined),?,24.3%,-0.4%,50.1µM*,-9.1%,3.55µM*
SMILES,PI5P4Ka inh,HP1b binding inh,BAZ2B inh,JMJD2A Tudor inh,L3MBTL1 block,G9a block
Cc1ccc2nsnc2c1NC(=O)COc1ccccc1F,2.9,30.0%,-19.4%,-2.7%,0.1%,56.2µM*
COc1ccc(/C=C/C(=O)NC(=S)NNC(=O)c2cccnc2)cc1,-18.1,10.0%,1.7%,-17.0%,14.1%,?
COc1cccc(NC(=O)CSc2ccc3nnc(-c4ccncc4)n3n2)c1,-4.8,48.9%,-30.7%,-10.6%,/,50.1µM*
CC(C)Cc1ccc(C(C)C(=O)Nc2nccs2)cc1 (centres undefined),/,8.1%,0.6%,-16.6%,/,?
CN(CC(=O)Nc1ccc(Cl)cc1)S(=O)(=O)c1cccc2cccnc12,-6.0,54.1%,8.6%,-13.8%,/,44.7µM*
Cc1ccc(C(C)C)c(OC(C)C(=O)NCC2(N(C)C)CCCCC2)c1 (centres undefined),/,17.5%,-19.8%,-22.8%,/,?
O=C1C2CCCN2C(c2cccc(Br)c2)N1c1ccc(F)cc1 (centres undefined),0.6,39.0%,8.8%,-6.3%,/,70.8µM*
O=C(CSc1nc2c(oc3ccccc32)c(=O)n1Cc1ccco1)Nc1ccccc1Cl,/,12.2%,-1.6%,-15.3%,/,7.6%[59 µM]
C/C(=N/NS(=O)(=O)c1ccccc1)c1ccc(Cl)cc1,2.6,11.2%,-24.8%,-23.8%,8.0%,9.2%
COCCNC(=O)CSc1nc2cc3c(cc2c(=O)n1CCCC(=O)NCc1ccc2c(c1)OCO2)OCO3,/,36.4%,0.6%,-21.7%,/,7.0%[59 µM]
CCOc1ccccc1-c1nnc2n1N=C(c1cc(OC)ccc1OC)CS2,/,/,/,-13.8%,/,/
O=c1c(N2CCc3ccccc3C2)csc2ccc(F)cc12,/,36.3%[57 µM],-16.7%,-17.3%,/,?
CCN1CCCC1CNC(=O)c1cc2c(-c3cccc(OC)c3)nn(C)c2s1 (centres undefined),0.5,27.4%,4.4%,-3.5%,-1.4%,13.4%[12.7 µM]
Cc1ccc(C2=NOC3(CC(=O)N(c4ccc(C)cc4)C3=O)C2)cc1 (centres undefined),6.2,28.6%,-3.1%,3.2%,1.6%,/
Cc1ccc(N2CCN(/N=C/c3ccccc3)CC2)cc1,-0.4,13.1%,-36.7%,-26.4%,-11.0%,2.4%
COc1cc2c(cc1OC)C1(CCCC1)CNC2C (centres undefined),/,33.6%,1.8%,-17.4%,-7.8%,-9.3%[59 µM]
